Source: PubChem BioAssay AID748 (Sanford-Burnham Center for Chemical Genomics, 2007)
Among all 96,000 compounds or so, about 100 (0.1%) were called active.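 The calls were made as follows: active = displacement above 50% at 20 µM plus a fluorescence interference ratio under 1.5; inactive = the rest.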 For the sample, actives were picked, then their nearest neighbours and some compounds at random. Entries with a potency or affinity are not part of this list.

Biological target: Bcl-2-like protein 10 (Homo sapiens) (UniProt Q9HD36)
Test: displacers of TR3 peptide from Bcl-B, primary screen, selectivity assay for Bfl-1 inhibitor project, biochemical, fluorescence polarization, FITC-TR3 peptide (AID 748);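 also: plate controls were wells without compound for no effect and wells lacking Bcl-B protein for full effect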
Details: FP displacement of FITC-TR3 peptide from Bcl-B; at 20 µM; stronger effect = higher value

displacement, inactive:
Cc1ccc(NS(=O)(=O)c2ccc(C(=O)N3CCN(c4ccccn4)CC3)cc2)cc1 3.6%
O=C(CCN1Cc2ccccc2C1)c1ccc2c(c1)OCCO2 0.8%
CCOC(=O)c1[nH]c2c(c1C)C(=O)CC(c1ccco1)C2 (stereo unspecified) 10.9%
COc1ccc(OCCC(=O)OCC(=O)NCc2ccco2)cc1 16.1%
ON=Cc1cccn1-c1ccccc1 3.4%
c1coc(-c2nc3ccccc3nc2-c2ccco2)c1 22%
Cc1nnc(SCC(=O)Nc2cccc(C(F)(F)F)c2)n1Cc1ccco1 4.7%
O=C(Nc1ccc(N2CCN(c3ccc(O)cc3)CC2)cc1)Oc1ccccc1 -11.2%
CC(C(=O)OCC(=O)Nc1ncc(Cl)cc1Cl)N1C(=O)c2ccccc2C1=O (stereo unspecified) 21.3%
Cc1ccc(C(C(=O)NCc2ccco2)N(C(=O)Cn2nnc3ccccc32)c2ccccc2)o1 (stereo unspecified) 2.5%
COC(=O)Cc1[nH]n(-c2nc3ccccc3s2)c(=O)c1C(C)=O -6.8%
COC(=O)c1cc(C(=O)OC)n(Cc2ccc(F)cc2)n1 -10.3%
CC(=O)Nc1nnc(SCC(=O)NCCOc2ccccc2)s1 -9.4%
C=CCN1C(=O)CS/C1=N/c1nccs1 1.8%
CCOC(=O)c1[nH]c(C)c(/C(O)=C2\C(=O)C(=O)N(CCCN3CCOCC3)C2c2cccnc2)c1C (stereo unspecified) 5%
COc1ccc(NC(=O)C2CCN(C(=O)c3ccc(OC)cc3)CC2)cc1 3.5%
CC(NC(=O)CSc1nnc(CC(=O)Nc2ccc(Cl)c(Cl)c2)n1C)c1ccccc1 (stereo unspecified) -13.6%
COC(=O)Nc1c(C)nn(Cc2ccccc2C)c1C -0.7%
O=C1c2sc3nc4c(c(=O)n3c2C(=O)N1c1ccccc1)CCC4 7%
CCS(=O)(=O)C(=C1NCCO1)S(=O)(=O)CC 1.6%
O=C(OC1CCCCC1)c1ccc(NC(=O)C2CCCCC2)cc1 6.4%
CCn1c(SCC(=O)Nc2ccc(NC(C)=O)cc2)nnc1C1CC1 -2.2%
O=C(NCCN1CCCCCC1)c1ccc(CS(=O)(=O)c2ccc(Br)cc2)o1 4.3%
Cc1ccc(S(=O)(=O)N2CCCC2)cc1C(=O)O 27.9%
COc1ccc(CCNC(=O)c2c(-c3ccccc3)noc2C)cc1OC -0.3%
COc1cc(NC(=O)COC(=O)c2nc3nc(C)cc(C)n3n2)cc(OC)c1 0.7%
